# Bioassay records: PubChem, National Center for Advancing Translational Sciences (NCATS)
# KB-3-1 tox = KB-3-1 parental cell cytotoxicity. KB-3-1 viability, CellTiter-Glo ATP luminescence, 72 h. Potency, µM (titrated, usually from 46.1 µM), actives largely listed as cytotoxic. hit rate 1.4% among 400,000. AID 1347075; further: on the % scale 0 is the no-effect control and ±100 the full control effect; nearly all actives have a fitted effect of over 60% in size
#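 Using CellTiter-Glo luminescence, growth of non-resistant KB-3-1 adenocarcinoma cells is assessed 72 h after pin-tool compound addition at 37 °C. Normalized responses across the concentration series yield fitted curves.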
# HepG2 tox = counter-screen for TGF-b inhibitors: cytotoxicity in HepG2 cells. HepG2 CAGA-GFP viability, ATP luminescence, 18 h. Potency, µM (series often up to 46.1 µM), without a hit: top-dose activity change, negative = cytotoxicity, hits mostly cytotoxic. hit rate 0.76% among 410,000
#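 CellTiter-Glo luminescence gave cytotoxicity after 18 hours at 37 degrees C. The cells were HepG2 CAGA-GFP in 1% FBS DMEM, stimulated with 500 pg/mL TGF-beta after compound addition. %Activity was normalised to no-cell wells (complete cell-killing) and DMSO (no toxicity), and curves were fitted and classified.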
# TGFb inhibitor = blocks TGF-b signaling; HepG2 CAGA-GFP TGF-b/SMAD3 reporter, GFP fluorescence, 18 h; TGF-beta stimulated, 500 pg/mL final; hit rate 1.2% among 410,000; Potency, µM (top dose mostly 46.1 µM), without a hit: at the top dose activity, negative = inhibition, usual class: inhibitors; AID 588855; further: on the % scale 0 is the no-effect control and ±100 the full control effect; nearly all actives have a fitted effect of over 65% in size
#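 TGF-beta reporter screen: HEPG2 CAGA-GFP, 1% FBS, 500 pg/mL TGF-beta final, 18 h; per-cell GFP summed per well; curves fitted and categorized by class.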
# KB-V1 MDR tox = KB-V1 MDR subline cytotoxicity; hit rate 3.4% among 400,000; KB-V1 MDR cells viability, CellTiter-Glo, 72 h; Potency, µM (top dose mostly 46.1 µM), most hits filed as cytotoxic; AID 1347076; further: on the % scale 0 is the no-effect control and ±100 the full control effect; nearly all actives have a fitted effect of over 60% in size
#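 Drug-selected KB-V1 cells, grown in DMEM lacking phenol red with 10% FBS, receive compound titrations; after three days at 37 degrees C, surviving cell ATP is quantified by CellTiter-Glo luminescence and responses normalized and curve-fitted.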
# HT1080 IDH1KD tx = toxicity to HT-1080 IDH1 knockdown cells (counter line); hit rate 2% among 360,000; HT-1080 IDH1 knockdown viability, ATP luminescence, 48 h; Potency, µM (titrated, usually from 46.1 µM), without a hit: at the top dose activity, negative = toxicity, hits mostly cytotoxic;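 further: 0% = DMSO wells and -100% = cell-free medium wells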
#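 Viability of IDH1-knockdown HT-1080 fibrosarcoma cells was assessed by CellTiter-Glo after 48 h at 37 °C with titrated compound; concentration-effect curves were classified by fit quality and response size.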
# HT1080NT lethal = kills 2HG-producing HT-1080-NT fibrosarcoma cells | hit rate 1.6% among 360,000 | HT-1080-NT fibrosarcoma viability, CellTiter-Glo ATP luminescence, 48 h | Potency, µM (series often up to 46.1 µM), for inactives: at the top dose activity, negative = less viability, most hits filed as cytotoxic;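 further: NT is the 2HG producing partner of a matched IDH1 knockdown line; 0% = DMSO-treated cells and -100% = media-only wells without cells; nearly all actives have a fitted effect of over 55% in size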
#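 HT-1080-NT; 750 cells/well; 5% FBS RPMI; 48 h compound, 37 degrees C; CellTiter-Glo luminescence; curve fitting and curve-class assignment.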
# * marks the source's active call; other numbers are inactive results; i = inactive; ? = inconclusive; / = no result shown; [ ] = remark or other dose. A selection: hits, their analogues and other compounds. The true share with any hit is near 6.6%. The call rests on the fitted dose curve; in most records, active means well fitted curve in the direction sought with a large enough effect; inconclusive means small, poorly fitted or top-dose-only effect, or another doubt; inactive means no such curve, though single readings can be large; an effect the other way counts as inactive or inconclusive. Potency means the concentration at half of the fitted maximal effect.
SMILES,KB-3-1 tox,HepG2 tox,TGFb inhibitor,KB-V1 MDR tox,HT1080 IDH1KD tx,HT1080NT lethal
Cn1cc(CN2CCCC(C(=O)Nc3cccc(-c4cc5ccccc5[nH]4)c3)C2)cn1 (stereo not given),?,-34%,?,i,29µM*,?
CN(C)CCCNc1nc2cc(-c3ccc4c(ccn4C)c3)sc2c(=O)n1C,i,-34%,?,i,?,?
COc1ccc(-n2cnnc2SCc2cnc(-c3ccccc3)s2)cc1,i,-5%,-8%,16µM*,9%,0%
CCCc1nnc(NC(=O)CN2C(=O)c3ccccc3C2=O)s1,i,-14%,4%,i,11%,29%
C=CCc1c(C)nc(-c2ccccc2)nc1Nc1ccccc1O,i,-29%,?,i,16µM*,?
CCOC(=O)C1CCCN(C(=O)c2ccc3c(c2)N(Cc2ccc(Cl)cc2)C(=O)c2ccccc2S3=O)C1 (stereo not given),i,0%,?,i,/,/
COC(=O)C1=CN(c2ccc(OC)cc2OC)C(N)=C(C#N)C1c1cccc([N+](=O)[O-])c1 (stereo not given),2.1µM*,/,/,2.3µM*,?,?
Cc1ccc(-c2nnn(CC(=O)N(Cc3ccccc3)C(C(=O)NC3CCCC3)c3ccncc3)n2)o1 (stereo not given),i,8%,-9%,21µM*,?,2%
Cc1onc(C(=O)N2CCC(Cc3ccccc3)CC2)c1[N+](=O)[O-],i,-2%,?,i,10µM*,5.8µM*
COc1cccc(CNC(=O)c2ccc(NC(=O)N3CCCCc4ccccc43)cc2)c1,i,-37%,-11%,i,/,/
COc1ccc(C(C)NC(=O)C2CCN(CCOc3ccc(Cl)cc3Cl)CC2)cc1OC (stereo not given),?,-90%,?,?,?,23µM*
COc1ccc(CC(N)c2csc(Nc3nc(C)cnc3C)n2)cc1 (stereo not given),i,-25%,-2%,?,?,?
OC(CNCc1ccncc1)c1ccccc1 (stereo not given),i,8%,0%,i,2%,-1%
CC1(C)CC(=O)C2=C(C1)NC1=C(C(=O)c3ccccc31)C2c1ccc(Cl)cc1 (stereo not given),?,-45%,?,15µM*,18µM*,-14%
CCN(CC)CCn1c(=N)n(CC(O)COc2cccc(C)c2)c2ccccc21 (stereo not given),?,-59%,?,i,21µM*,?
CCN1/C(=C/C=C/C=C/c2sc3ccccc3[n+]2CC)Sc2ccccc21,?,-23%,7.1µM*,?,/,/
Cc1ccc(Cn2nnnc2CN2CCC(NC(=O)c3ccc(Br)cc3)CC2)cc1,i,-3%,0%,18µM*,0%[9.24 µM],-3%
COc1cc(NC(=O)Cn2c(=O)ccc3cc(S(=O)(=O)N4CCCC4)ccc32)cc(OC)c1,i,-28%,-7%,i,/,/
N#Cc1c(N)c(C#N)c(-c2ccc3c(c2)OCO3)c2c1CCCC2,i,6%,5%,?,6%,9%
CC(=O)c1ccc(NS(=O)(=O)c2ccc(-c3cnc(C4CC4)o3)cc2)cc1,i,-20%,-19%,?,-12%,-14%
COc1ccccc1C1(CCNS(=O)(=O)c2ccc(C)cc2)CCOC(C(C)C)C1 (stereo not given),?,-38%,?,3.7µM*,5%,3%
CC(=O)N1CCc2cc(Br)cc(S(=O)(=O)N3CCC(C(=O)Nc4ccc(C(C)C)cc4)CC3)c21,?,-29%,-23%,i,/,/
O=C(C=Cc1cccnc1)c1ccccc1,?,-37%,20µM*,?,18µM*,?
Cc1ccccc1NC(=O)CN1C(=O)NC(C)(c2ccc3c(c2)OCO3)C1=O (stereo not given),i,-9%,-3%,i,-7%,2%
COc1ccc(C(CNC(=O)c2ccc(-c3ccccc3Cl)o2)N2CCOCC2)cc1 (stereo not given),i,0%,-2%,?,0%,1%
SMILES,KB-3-1 tox,HepG2 tox,TGFb inhibitor,KB-V1 MDR tox,HT1080 IDH1KD tx,HT1080NT lethal
O=[N+]([O-])c1ccc(N/N=C/c2sc(N3CCOCC3)nc2-c2ccccc2)c(S(=O)(=O)Nc2ccc(Cl)cc2)c1,2.3µM*,6%,?,i,4%,11%
CC(=O)N1c2ccc(S(=O)(=O)NCCC(=O)Nc3ccc(Br)c(C)c3)cc2CC1C (stereo not given),?,-30%,11µM*,i,/,/
CN(C)CCNC(=O)/C(=C/c1ccc(-c2ccc(Cl)cc2Cl)o1)NC(=O)c1ccccc1,?,-105%,?,?,21µM*,?
CCOC(=O)c1cnc2c(ccc3ccccc32)c1Nc1ccccc1OC,?,11%,2%,i,/,/
O=C(NCCNC1CCC(c2ccccc2)CC1)c1ccc(F)cc1 (stereo not given),i,-43%,?,?,?,21µM*
COc1ccc(C2/C(=C(/O)c3ccc4c(c3)CC(C)O4)C(=O)C(=O)N2CCCn2ccnc2)cc1OC (stereo not given),i,1%,-2%,i,13%,16%
Cc1c(CCNC(=O)c2ccc(Br)o2)sc2nc(-c3ccc(Cl)cc3)nn12,/,-33%,11µM*,/,/,/
O=C(NCc1nnnn1-c1ccc(F)cc1)c1ccc2ccccc2c1,i,0%,7%,i,7%,5%
CC1CCc2onc(C(=O)N3CCN(c4ccc(F)cc4)CC3)c2C1 (stereo not given),/,-16%,-24%,/,/,/
NC(=O)C(C(=O)/C=C/c1ccc(Cl)cc1)=C1SCCS1,?,-34%,?,6.5µM*,?,-7%
CCOC(=O)CC(NC(=O)c1cc2cc(OC)ccc2oc1=O)c1ccc(OC)cc1 (stereo not given),i,-5%,-3%,?,/,/
CCCC12CN3CC(C)(CN(C1)C3c1ccc(OCc3ccccc3)cc1)C2=O (stereo not given),i,-3%,-16%,i,/,/
CN(C)CCn1c(NC(=O)c2ccc(Cl)cc2)nc2ccccc21,i,-4%,-10%,i,11µM*,?
CCn1cc(C(=O)OCC(=O)c2ccccc2)c(=O)c2ccc(C)nc21,i,0%,-17%,?,1%,15%
COc1ccc(-n2nnnc2S(=O)(=O)Cc2ccc(C(=O)O)cc2)cc1,i,-6%,-17%,i,7.9µM*,14µM*
O=C(/C=C/c1cccc([N+](=O)[O-])c1)N1CCN(c2ccc(F)cc2)CC1,i,3%,?,21µM*,0%,2%
COc1ccc(N(CC(=O)NCCSCc2ccc(C)cc2)S(=O)(=O)c2ccccc2)cc1,?,-8%,-23%,6.5µM*,?,-25%
CN(C)S(=O)(=O)N(CC(=O)NCCSCc1ccccc1Cl)c1ccccc1,/,-14%,-33%,/,/,/
